Results reported in PubChem BioAssay AID1117319 (Southern Research Institute, 2015).
Values joined by “and” are separate entries in the source; they are usually repeats but may differ in a detail not shown here. Equal values may be shown once. The campaign covered roughly 260,000 compounds. About 1,500 (0.58%) were called active. Roughly 5% stayed inconclusive and do not appear here.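 How the source made its calls: active means inhibition above a set limit at one or more doses, reproduced on every date tested; inconclusive means results disagree between test dates, or hit never tested in dose response; inactive means the rest.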 A selection follows. Results with a measured potency or affinity are listed apart.

Biological target: Virion infectivity factor (Human immunodeficiency virus type 1 group M subtype B (isolate BH10)) + Virion infectivity factor (Human immunodeficiency virus type 1 group M subtype B (isolate BRU/LAI)) + Virion infectivity factor (Human immunodeficiency virus type 1 group M subtype B (isolate PCV12)) + Virion infectivity factor (Human immunodeficiency virus type 1 group M subtype B (isolate HXB2)) + DNA dC->dU-editing enzyme APOBEC-3G (Homo sapiens) (UniProt P69720+P69721+P69722+P69723+Q9HC16)
Test: inhibitors of Vif binding to APOBEC3G peptide, primary screen, biochemical, TR-FRET, GST-Vif 1-94, biotin-A3G peptide, dose response retest (AID 1117319);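 further: Vif residues 1-94 fused to GST binding biotinylated APOBEC3G peptide 110-148; 0% = full assay without inhibitor and 100% = GST in place of GST-Vif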
Details: stronger effect = higher value

inhibition, inactive:
O=S(=O)(NCCN1CCN(S(=O)(=O)c2ccccc2F)CC1)c1ccccc1F 1.35%
O=C1NC(=O)/C(=C\c2cn(CC(=O)N3CCOCC3)c3ccccc23)S1 -3.19%
O=C(COC(=O)/C=C/c1cc(Br)ccc1F)Nc1ccc2[nH]c(=O)[nH]c2c1 -2.89%
Cc1cccc(N2CC(C(=O)O)CC2=O)c1 (stereo unspecified) -2.42%
Cc1ccc(SCC(=O)Nc2nnc(-c3ccco3)o2)cc1 6.62%
CC(=O)Nc1ccc(N=Cc2c(O)c3ccccc3oc2=O)cc1 -14.5%
Cc1ccc(-c2oc3ncnc(N)c3c2-c2ccc(C)cc2)cc1 -8.91%
COc1ccc(-c2oc3ncnc(N)c3c2-c2ccccc2)cc1 -1.94%
Cc1c(NC(=O)COc2ccc(C(C)C)cc2)c(=O)n(-c2ccccc2)n1C -8.62%
CCCCCCC(O)(c1ccccc1)C(CN1CCOCC1)c1ccccc1 (stereo unspecified) 0.34%
Cc1noc(N)c1C(=O)Nc1ccc(F)c(Cl)c1 -9.43%
CCc1noc(C)c1C(=O)Nc1ccc(F)c(F)c1 -2.68%
Cc1nc2scc(-c3ccc(Cl)cc3)c2c(=O)o1 19.2%
CCOc1ccc(C(=O)COc2ccc(NC(C)=O)cc2)cc1 6.05%
CCOC(=O)C1=c2s/c(=C\c3cccnc3)c(=O)n2C(N)=C(C(=O)OC)C1c1cccnc1 (stereo unspecified) -8.08%
CCOC(=O)C1=C(N)n2c(s/c(=C\c3cccs3)c2=O)=C(C(=O)OCC)C1c1cccs1 (stereo unspecified) -6.07% and -0.48%
CCOC(=O)C1=C(N)n2c(s/c(=C/c3ccccc3)c2=O)=C(C(=O)OCC)C1c1ccccc1 (stereo unspecified) -3.94%
CCOC(=O)C1=C(N)n2c(s/c(=C\c3ccncc3)c2=O)=C(C(=O)OCC)C1c1ccncc1 (stereo unspecified) -12.8%
CCOC(=O)C1=c2s/c(=C\c3ccncc3)c(=O)n2C(N)=C(C(=O)OC)C1c1ccncc1 (stereo unspecified) -6.47%
CCOC(=O)C1=C(C)NC(C)=C(C(=O)OCC)C1c1ccco1 22.4%
Cc1cc(SCC(=O)OC(C)C(=O)N(C)c2ccccc2)nc2ccccc12 (stereo unspecified) -7.66%
COC(=O)c1ccc(CNC(=O)Cn2nnnc2CN(C)C(C)C)cc1 -4.98%
COCCNC(=O)CSc1cc(-c2ccccc2)c2ccc(OC)cc2n1 -24.8%
COc1ccccc1CNC(=O)c1ccc(OC(C)C)cc1 -1.85%
O=C(NCc1cccnc1)c1nn2cccnc2c1Cl 14.7%
O=C(CSc1nnc2ccccn12)NNC(=O)c1cccc([N+](=O)[O-])c1 -9.15%
COc1cc2nc(CCc3ccccc3)oc(=O)c2cc1OC 19.2%
N#Cc1ccc2c(c1)nc1ccccn12 16.5%
Clc1cc2nc3ccccn3c2cc1Cl -1.52%
CC1=CN2CC(O)CN=C2C=C1 (stereo unspecified) -3.44%
Cc1cnc(C(=O)OCC(=O)N(Cc2ccccc2)C(C)(C)C)cn1 -7.28%
Cc1cc(C(=O)OCC(=O)c2ccc3c(c2)OCCO3)c(C)o1 7.16%
COC(=O)CCN(C(=O)c1ccc(Cl)c([N+](=O)[O-])c1)c1ccccn1 21.1%
O=[N+]([O-])c1ccc2c(c1)N([O-])C1(CCCCC1)[N+]2=O -0.91%
CN1c2ccc([N+](=O)[O-])cc2N(C)C1(C)c1ccccc1 (stereo unspecified) -8.03%
O=C(COC(=O)c1ccc(S(=O)(=O)N2CCOCC2)cc1)Nc1ccccc1F -5.99%
C=CCN(CC=C)C(=S)NC(=O)c1ccc(C)c(Br)c1 3.99%
C=CCN(CC=C)C(=S)NC(=O)c1ccc(OC)c(Br)c1 3.9%
C[n+]1ccn(CC(=O)c2cccs2)c1 -0.3%
O=[N+]([O-])c1ccc2nc(CN3CCCCC3)[nH]c2c1 -2.67%
Nc1ccc(C(=O)NCCCCCCNC(=O)c2ccc(N)cc2)cc1 -3.48%
Nc1ccc(C(=O)C(=O)c2ccc(N)cc2)cc1 -4.86%
CC(C)=CCN1CCN(Cc2cccn2-c2nccs2)CC1CCO (stereo unspecified) 3.13%
C/C(=N\NC(=O)CNC(=O)c1ccco1)c1ccc(Br)cc1 -0.8%
COc1ccc(/C=C/c2nc3ccccc3c(=O)n2-c2cccc(C(=O)O)c2)cc1 -12.6%
CCn1c(/C=C/c2ccc(O)c(O)c2)nc2ccccc2c1=O 23.1%
N#Cc1c(N)sc2c1CCCCCC2 22.4%
CC1(C)Cc2c(C#N)c(N)sc(=S)c2CO1 18.9%
CS(=O)(=O)N1CCC(C(=O)Nc2cccc(C(F)(F)F)c2)CC1 30.5%
COc1ccc(CCNC(=O)COC(=O)/C=C/c2ccc3c(c2)OCO3)cc1 -7.05%
COc1ccc(CCn2c(N)cc(=O)[nH]c2=O)cc1OC -7.47%
CC(=O)N1CCN(c2ccc(N=Cc3c(O)n(Cc4ccccc4)c(=O)[nH]c3=O)cc2)CC1 15.1%
CCc1ccc(-n2c(O)c(C=NCCN(CC)CC)c(=O)[nH]c2=O)cc1 1.67%
COc1ccc(CCn2c(O)c(C=Nc3cccc(F)c3)c(=O)[nH]c2=O)cc1OC 22.7%
COc1cccc(CNS(=O)(=O)c2ccc3c(c2)CCN3C(=O)C2CC2)c1 5.57%
CCCC(NC(=O)CCc1c(C)c2cc3c(-c4ccccc4)coc3cc2oc1=O)C(=O)O (stereo unspecified) -3.65%
O=c1cc(O)n(-c2ccccc2)c(=S)[nH]1 30.2%
O=c1cc(O)n(-c2ccc(Cl)cc2)c(=S)[nH]1 -0.58%
CC(C)[C@H](NC(=O)c1c(F)cccc1F)C(=O)OCC(=O)NC(=O)NC1CCCC1 -7.96%
Cc1ccccc1S(=O)(=O)c1c(C)cc(C)n(C)c1=O 6.26%
Cc1cccc(C(=O)NNS(=O)(=O)c2ccc(F)cc2)c1 -1.42%
O=C(N/N=C/c1cccc([N+](=O)[O-])c1)c1cccc2cc[nH]c12 -4.35%
CC1=C(C(N)=O)C(c2cccs2)n2nc(-c3cccc(C)c3)nc2N1 (stereo unspecified) 10.3%
COC(=O)C1=C(C)NC2=C(C(=O)CC(c3cccs3)C2)C1c1ccsc1 (stereo unspecified) 3.51%
CC1=C(C(=O)Nc2ccccc2F)C(c2ccsc2)C2=C(CC(C)(C)CC2=O)N1 (stereo unspecified) 0.63%
Cc1ccc(-c2cc(C(=O)OCC(=O)N(C)C3CCS(=O)(=O)C3)c3ccccc3n2)c(C)c1 (stereo unspecified) 5.39%
Cc1cccc(C)c1NC(=O)COC(=O)c1cccnc1 0.67%
CCCn1c(N)c(N(CCOC)C(=O)c2cc(-c3ccco3)nc3ccccc23)c(=O)[nH]c1=O 22.8%
CN(C(=O)COC(=O)c1cc(-c2ccc(Cl)s2)nc2ccccc12)C1CCS(=O)(=O)C1 (stereo unspecified) -9.51%
O=C(COC(=O)c1cc(-c2cccnc2)nc2ccccc12)Nc1ccc(F)cc1F -4.09%
O=C(COC(=O)c1cc(-c2ccco2)nc2ccccc12)NCc1ccccc1 27.6%
CCNC(=O)COC(=O)c1cc(-c2ccc(OC)cc2)nc2ccccc12 17.1%
CCCCN(C(=O)c1cc(-c2ccco2)nc2ccccc12)c1c(N)n(CCCC)c(=O)[nH]c1=O 22.2%
COc1ccc(-c2nnc(SCC(N)=O)n2N)cc1 -2.53%
O=[N+]([O-])c1ccc(/C=N/N2CCN(c3ccncc3S(=O)(=O)N3CCCCC3)CC2)cc1 -3.38%
O=C(c1cccc2ccccc12)C1CCCN(C(=O)C2CCOCC2)C1 (stereo unspecified) 3.16%
CCn1c(SCC(=O)Nc2sc3c(c2C#N)CCCC3)nnc1-c1ccco1 3.19%
COc1cccc(NC(=S)NCCc2ccccn2)c1 -0.67%
Cc1ccc(N2CC(C(=O)OCC(=O)c3c(N)n(CC(C)C)c(=O)n(C)c3=O)CC2=O)cc1 (stereo unspecified) -1.07%
COC(=O)CSc1cc(C)nc(NC(C)=O)n1 3.6%
CC(C(=O)OCC(=O)Nc1ccc2c(c1)OCO2)N1C(=O)c2ccccc2C1=O (stereo unspecified) 5.56%
CCN(CC)S(=O)(=O)c1cccc(C(=O)N[C@H](C(=O)OCC(N)=O)C(C)C)c1 19%
CC(C)c1ccc(C(=O)OCC(=O)c2c(N)n(C)c(=O)n(C)c2=O)cc1 2%
Clc1c(-c2ccccc2)nnn1-c1ccccc1 -12%
Cc1cc(C(=O)N2CCN(c3cccc(Cl)c3)CC2)c(C)o1 -5.08%
CCOC(=O)C1CCCN(C(=O)c2cc(-c3ccc(C)cc3)nc3ccccc23)C1 (stereo unspecified) 10.1%
CCOC(=O)C1CCCN(C(=O)c2cc(-c3ccccc3)nc3ccccc23)C1 (stereo unspecified) -11.1%
O=C(COC(=O)c1ccco1)NCc1ccc2c(c1)OCO2 18.2%
O=C(OCC(=O)N1CCN(C(=O)c2ccco2)CC1)c1cc(-c2ccccc2)nc2ccccc12 -3.01%
O=C(OCC(=O)N1CCN(C(=O)c2ccco2)CC1)c1cc(-c2ccc(F)cc2)nc2ccccc12 -2.07% and -4.96%
Cc1cc(C(=O)OCC(=O)NCc2ccc3c(c2)OCO3)c2ccccc2n1 -5.38%
